NPC1 prom act: activates the NPC1 promoter; Huh7 NPC1 promoter luciferase reporter, 24 h; Potency, µM (doses to about 9.22 µM), usual class: activators; hit rate 2.4% among 320,000; AID 485313; also: nearly all actives have a fitted effect of over 60% in size
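Readout is luciferase luminescence, reflecting NPC1 promoter activation in stably transfected Huh7 cells after 24 h compound exposure at 37 °C in reduced-serum medium with 10% FBS.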
ELG1 genotoxic: induces genotoxicity in HEK293T cells with luciferase-tagged ELG1; HEK293T ELG1-luciferase reporter, luminescence, 16 h; Potency, µM (titrated, usually from 46 µM), usual class: activators; hit rate 1.3% among 330,000; AID 504466; also: nearly all actives have a fitted effect of over 60% in size
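Genotoxic stress is detected as increased luminescence from luciferase-tagged ELG1 in HEK293T cells, measured with ONE-Glo after a 16 hr treatment at 37 °C.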
KinaseGlo FLuc: Kinase-Glo luciferase inhibition (counter-screen); Q27757; hit rate 0.28% among 200,000; Kinase-Glo luciferase, ATP luminescence, 8 min; Potency, µM (series often up to 38.3 µM), actives largely listed as inhibitors; also: nearly all actives have a fitted effect of over 60% in size
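Inhibition of Kinase-Glo luciferase light generation was assessed at 10 uM ATP in pH 7.2 imidazole buffer, with luminescence measured after eight minutes at ambient temperature.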
Rab9 prom act: activators of Rab9 promoter | Potency, µM (top dose mostly 9.22 µM), hits mostly activators | hit rate 2.8% among 320,000 | Huh7 Rab9 promoter-luciferase reporter, luminescence, 24 h; also: nearly all actives have a fitted effect of over 60% in size
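Cells were plated at 1500 per well in reduced-serum medium with 10% FBS and left 2 h. Compound in DMSO was then added for 24 h at 37 °C. Reporter signal was read by luminescence after 10 min with luciferase detection reagent.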
SMN2 splice up: increases expression of the SMN2 splice variant; HEK293 SMN2-luciferase splicing reporter, luminescence, 30-36 h; Potency, µM (top dose mostly 46.1 µM), most hits filed as activators; hit rate 2.8% among 210,000; also: nearly all actives have a fitted effect of over 55% in size
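HEK293 cells carry an SMN2 […]–luciferase reporter in which exon 7 inclusion puts luciferase in frame. Cells were plated 10-12 h before compound addition, then incubated 30-36 h at 37C. ONE-Glo luminescence was read; sodium butyrate at 4.5 mM final served as control.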
FLuc counter: inhibits or activates purified firefly luciferase, miR-21 counter-screen. P08659. purified FLuc, Km substrates, luminescence inhibition. Potency, µM (titrated, usually from 57.5 µM), hits mostly inhibitors. hit rate 6.9% among 360,000. AID 588342; also: nearly all actives have a fitted effect of over 55% in size
Target sequence (P08659 whole entry, looked up): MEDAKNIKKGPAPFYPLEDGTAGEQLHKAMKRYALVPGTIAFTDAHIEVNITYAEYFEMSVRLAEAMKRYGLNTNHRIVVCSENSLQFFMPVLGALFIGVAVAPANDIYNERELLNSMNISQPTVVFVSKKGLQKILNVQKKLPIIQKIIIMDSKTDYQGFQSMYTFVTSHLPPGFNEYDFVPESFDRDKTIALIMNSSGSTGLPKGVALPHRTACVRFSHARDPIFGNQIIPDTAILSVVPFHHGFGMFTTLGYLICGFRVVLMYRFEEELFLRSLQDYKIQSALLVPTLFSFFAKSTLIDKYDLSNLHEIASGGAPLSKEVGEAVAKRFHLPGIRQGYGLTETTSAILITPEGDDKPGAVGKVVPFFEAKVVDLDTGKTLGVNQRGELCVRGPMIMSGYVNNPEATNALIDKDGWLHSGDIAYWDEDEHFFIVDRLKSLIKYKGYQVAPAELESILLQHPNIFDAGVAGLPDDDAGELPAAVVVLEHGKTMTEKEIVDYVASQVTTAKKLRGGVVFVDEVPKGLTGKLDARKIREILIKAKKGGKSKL
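Purified P. pyralis luciferase, 10 nM final, with Km-level 10 uM D-luciferin and 10 uM ATP in 50 mM Tris acetate pH 7.5, 10 mM Mg acetate, 0.01% Tween-20, 0.05% BSA; 6-point qHTS titration about 60 µM downward; luminescence read.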
Hits are given with their value. Sampled rows, rich in hits. Any-hit rate of the full collection: about 7.3%. Calls follow the shape of the dose curve; as a rule, active = well fitted curve in the direction sought with a large enough effect; inconclusive = small, poorly fitted or top-dose-only effect, or another doubt; inactive = no such curve, though single readings can be large; an effect the other way counts as inactive or inconclusive.

For Cc1ccccc1S(=O)(=O)Nc1nc2ccccc2nc1Cl the results were NPC1 prom act inactive, ELG1 genotoxic inactive, KinaseGlo FLuc inactive, Rab9 prom act inactive, SMN2 splice up inactive and FLuc counter inconclusive.
Screening COc1ccc(Cc2nc(-c3ccc(-n4cccc4)cc3)no2)cc1OC returned NPC1 prom act inactive, ELG1 genotoxic 13µM, KinaseGlo FLuc inactive, Rab9 prom act inactive, SMN2 splice up inactive and FLuc counter inactive.
For Cc1n[nH]c(C)c1N=Nc1cc(Cl)ccc1Cl the results were NPC1 prom act inactive, ELG1 genotoxic inactive, KinaseGlo FLuc inactive, Rab9 prom act inactive, SMN2 splice up inactive and FLuc counter inactive.
Screening CC1CCN(S(=O)(=O)c2cn(CC(=O)N3CCN(c4cccc(C(F)(F)F)c4)CC3)cn2)CC1 returned NPC1 prom act inactive, ELG1 genotoxic inactive, Rab9 prom act inactive and FLuc counter inactive.
Screening O=C(NCc1cccnc1)c1ccc2c(c1)C(=O)N(Cc1ccccc1)C2=O returned NPC1 prom act inactive, ELG1 genotoxic inactive, Rab9 prom act inactive and FLuc counter inactive.
`COc1cc(-c2ccccc2)nc2ccccc12` gave NPC1 prom act inactive, ELG1 genotoxic inactive, KinaseGlo FLuc inactive, Rab9 prom act inactive, SMN2 splice up inactive and FLuc counter inactive.
Screening COC(=O)c1ccc(N=NN2CCCCC2)cc1 returned NPC1 prom act 2.8µM, ELG1 genotoxic 8.2µM, KinaseGlo FLuc inactive, Rab9 prom act 2.2µM, SMN2 splice up 14µM and FLuc counter 8.5µM.
`O=C(O)c1ccccc1SSc1ccccc1C(=O)O` gave NPC1 prom act inactive, ELG1 genotoxic inactive, Rab9 prom act inactive and FLuc counter inactive.
Screening Cc1ccc(NC(=O)Nc2cccc([N+](=O)[O-])c2)nc1 returned NPC1 prom act inconclusive, ELG1 genotoxic inactive, KinaseGlo FLuc inactive, Rab9 prom act inconclusive, SMN2 splice up inconclusive and FLuc counter inactive.
`O=C(NCCc1ccncc1)Nc1cccc(Cl)c1` gave NPC1 prom act inactive, ELG1 genotoxic inactive, KinaseGlo FLuc inactive, Rab9 prom act inactive, SMN2 splice up inactive and FLuc counter inactive.
Screening O=C(Nc1ccc2c(c1)OCCO2)c1cnc2n(c1=O)CCS2 returned NPC1 prom act 2.51µM, ELG1 genotoxic 9.2µM, KinaseGlo FLuc inactive, Rab9 prom act 2µM, SMN2 splice up 20µM and FLuc counter 9.53µM.
`Cc1cc(OCc2cc(C(=O)N(C)CC3CCOCC3)no2)cc(C)c1Cl` gave NPC1 prom act inactive, ELG1 genotoxic inactive, Rab9 prom act inactive and FLuc counter inconclusive.
Screening Cc1ccc(C)c(NC(=O)c2ccccn2)c1 returned NPC1 prom act inactive, ELG1 genotoxic inactive, KinaseGlo FLuc inactive, Rab9 prom act inactive, SMN2 splice up inactive and FLuc counter inconclusive.
Screening C/C(=N/OC(=O)c1ccc(F)cc1)c1ccc(C)cc1 returned NPC1 prom act inactive, ELG1 genotoxic inactive, KinaseGlo FLuc inactive, Rab9 prom act inactive, SMN2 splice up inactive and FLuc counter 0.67µM.
For O=c1cc(-c2cccc(O)c2)oc2ccc(O)cc12 the results were KinaseGlo FLuc inactive and SMN2 splice up 14µM.
`CC(=O)Nc1ccc(NC(=O)CSc2ncc(C(=O)Nc3ccc(F)cc3)c(=O)n2C)cc1` gave NPC1 prom act inactive, ELG1 genotoxic inactive, Rab9 prom act inactive and FLuc counter inconclusive.
O=C1CSC(=S)N1Cc1cccnc1 was read as NPC1 prom act inactive, ELG1 genotoxic inactive, KinaseGlo FLuc inactive, Rab9 prom act inactive, SMN2 splice up inactive and FLuc counter inactive.
C=CCSc1nnc2c(n1)[nH]c1c(C)cccc12 was read as NPC1 prom act 3.5µM, ELG1 genotoxic inconclusive, KinaseGlo FLuc inactive, Rab9 prom act inconclusive, SMN2 splice up inactive and FLuc counter 9.5µM.
Nc1cc(S(=O)(=O)O)cc([N+](=O)[O-])c1O was read as NPC1 prom act inactive, ELG1 genotoxic inactive, KinaseGlo FLuc inactive, Rab9 prom act inactive, SMN2 splice up inactive and FLuc counter inactive.
For Cc1nonc1CN(C)C(=O)CC1C(=O)NCCN1Cc1ccccc1F (stereo not given) the results were NPC1 prom act inactive, ELG1 genotoxic inactive, Rab9 prom act inactive and FLuc counter inactive.
Screening O=C(NC12CC3CC(CC(C3)C1)C2)c1ccc(-c2ccc(Cl)cc2)o1 returned NPC1 prom act inconclusive, ELG1 genotoxic inconclusive, KinaseGlo FLuc inactive, Rab9 prom act 3.2µM, SMN2 splice up 16µM and FLuc counter inconclusive.
Cc1ccc(C(=O)CC(c2cccs2)S(=O)(=O)c2ccc(C)cc2)cc1 (stereo not given) was read as NPC1 prom act inactive, ELG1 genotoxic inconclusive, KinaseGlo FLuc inactive, Rab9 prom act inconclusive, SMN2 splice up inactive and FLuc counter 1.3µM.
Screening CCCCOc1ccc(-c2ncc(N)cn2)cc1 returned NPC1 prom act 1.8µM, ELG1 genotoxic inconclusive, Rab9 prom act 2.8µM and FLuc counter 6.7µM.
Screening Cn1c(NC(=O)/C=C/c2ccco2)cc(=O)n(C)c1=O returned NPC1 prom act inactive, ELG1 genotoxic inactive, KinaseGlo FLuc inactive, Rab9 prom act inactive, SMN2 splice up inactive and FLuc counter inconclusive.
For COc1ccc(N2C(=O)N(Cc3ccc(C)cc3)c3ccccc3S2(=O)=O)cc1 the results were NPC1 prom act inactive, ELG1 genotoxic inactive, KinaseGlo FLuc inactive, Rab9 prom act inactive, SMN2 splice up inactive and FLuc counter inactive.
Screening Cc1[nH]nc(Nc2ccc(C(C)C)cc2)c1[N+](=O)[O-] returned NPC1 prom act 3.5µM, ELG1 genotoxic inconclusive, Rab9 prom act 3.5µM and FLuc counter 9.5µM.
`Cc1cccc(CCNC(=O)C2CCN(S(=O)(=O)N3CCOCC3)CC2)c1` gave NPC1 prom act inactive, ELG1 genotoxic inactive, Rab9 prom act inactive and FLuc counter inactive.
CC(C)c1ccc2oc(-c3ccc(Cl)c(NC(=O)c4cccs4)c3)nc2c1 was read as SMN2 splice up inactive and FLuc counter 2.1µM.
Cc1ccc(-c2nnc(SCc3ccccc3F)o2)cc1 was read as NPC1 prom act 0.794µM, ELG1 genotoxic 8.2µM, KinaseGlo FLuc inactive, Rab9 prom act 0.891µM, SMN2 splice up 11.2µM and FLuc counter inconclusive.
COCC(C)n1c(C)cc(C(=O)COC(=O)c2cnc(Cl)c(Cl)c2)c1C (stereo not given) was read as ELG1 genotoxic inactive.
For COc1ccc(NC(=O)C2CCCN(S(=O)(=O)c3cccnc3)C2)cc1 (stereo not given) the results were NPC1 prom act inactive, ELG1 genotoxic inactive, KinaseGlo FLuc inactive, Rab9 prom act inactive, SMN2 splice up inactive and FLuc counter inactive.
